{"source": "ChEMBL document CHEMBL2218924", "about": "“A broad activity screen in support of a chemogenomic map for kinase signalling research and drug discovery” (Biochem J, 2013)", "data": [{"target": "Ribosomal protein S6 kinase alpha-2 (Homo sapiens) (UniProt Q15349)", "sequence (Q15349 whole entry)": "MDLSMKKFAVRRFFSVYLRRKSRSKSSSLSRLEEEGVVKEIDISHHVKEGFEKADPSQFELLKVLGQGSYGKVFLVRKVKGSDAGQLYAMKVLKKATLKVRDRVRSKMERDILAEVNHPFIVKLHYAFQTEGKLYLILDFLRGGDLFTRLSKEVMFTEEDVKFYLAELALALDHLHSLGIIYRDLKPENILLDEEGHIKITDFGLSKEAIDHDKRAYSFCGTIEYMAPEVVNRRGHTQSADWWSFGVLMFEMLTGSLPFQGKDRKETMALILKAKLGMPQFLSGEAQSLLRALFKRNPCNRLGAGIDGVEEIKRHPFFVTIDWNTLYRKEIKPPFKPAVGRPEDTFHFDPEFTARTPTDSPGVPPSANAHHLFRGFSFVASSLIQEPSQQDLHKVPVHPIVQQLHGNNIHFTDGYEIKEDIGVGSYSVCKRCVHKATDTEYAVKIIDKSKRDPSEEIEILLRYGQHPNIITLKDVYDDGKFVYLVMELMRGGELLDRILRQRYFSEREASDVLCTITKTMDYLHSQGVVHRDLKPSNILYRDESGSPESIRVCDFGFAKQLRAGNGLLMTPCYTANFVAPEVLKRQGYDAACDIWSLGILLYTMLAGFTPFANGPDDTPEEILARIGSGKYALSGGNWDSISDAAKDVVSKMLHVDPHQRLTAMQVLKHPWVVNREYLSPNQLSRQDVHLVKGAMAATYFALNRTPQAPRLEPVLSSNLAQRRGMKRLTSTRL", "conditions": "at 10 µM", "units": {"residual activity": "%"}, "values": [{"smiles": "Nc1nccc(-c2c(-c3ccc(F)cc3)ncn2C2CCNCC2)n1", "residual activity": 50}, {"smiles": "O=S(=O)(NCCNC/C=C/c1ccc(Br)cc1)c1cccc2cnccc12", "residual activity": 13}, {"smiles": "O=C1NC(=O)C(c2cn(CCCn3ccnc3)c3ccccc23)=C1Nc1ccccc1", "residual activity": -1}, {"smiles": "COc1cc2c(cc1OC)-c1n[nH]c(Nc3cccc(F)c3)c1C2", "residual activity": 63}, {"smiles": "NCCNc1ncc(C(N)=O)c(Nc2cccc(C(F)(F)F)c2)n1", "residual activity": 29}, {"smiles": "O=C1Cc2c([nH]c3ccc([N+](=O)[O-])cc23)-c2ccccc2N1", "residual activity": 22}, {"smiles": "CN([C@@H](Cc1ccc(OS(=O)(=O)c2cccc3cnccc23)cc1)C(=O)N1CCN(c2ccccc2)CC1)S(=O)(=O)c1cccc2cnccc12", "residual activity": 99}, {"smiles": "COc1ccc2c(c1)c(C1=C(c3c[nH]c4ccccc34)C(=O)NC1=O)cn2CCCN(C)C", "residual activity": -2}, {"smiles": "CCOc1nc(NC(=O)Cc2cc(OC)ccc2OC)cc(N)c1C#N", "residual activity": 71}, {"smiles": "O=C1Cc2c([nH]c3ccc(Br)cc23)-c2ccccc2N1", "residual activity": 9}, {"smiles": "O=C1Nc2ccccc2/C1=C\\c1c(Cl)[nH]c2ccccc12", "residual activity": 44}, {"smiles": "CCOC(=O)c1c(C)[nH]c(/C=C2\\C(=O)Nc3ccccc32)c1C", "residual activity": 77}, {"smiles": "COc1ccc(COc2ccc(Cc3cnc(N)nc3N)cc2OC)cc1", "residual activity": 71}, {"smiles": "Cc1cc(C)c(/C=C2\\C(=O)Nc3ccccc32)[nH]1", "residual activity": 4}, {"smiles": "CCN(CC)CCNC(=O)c1c(C)[nH]c(/C=C2\\C(=O)Nc3ccc(Cl)cc32)c1C", "residual activity": 1}, {"smiles": "O=c1cc(N2CCNCC2)oc2c(-c3ccccc3)cccc12", "residual activity": 104}, {"smiles": "O=C1NC(=O)C(c2c[nH]c3ccccc23)=C1c1c[nH]c2ccccc12", "residual activity": 0}, {"smiles": "CN(C)S(=O)(=O)c1ccc2c(c1)/C(=C/c1cc3c([nH]1)CCCC3)C(=O)N2", "residual activity": 17}, {"smiles": "O=C1NC(=O)C(c2cn(CCCO)c3ncccc23)=C1c1cnccn1", "residual activity": 55}]}, {"target": "Ribosomal protein S6 kinase alpha-6 (Homo sapiens) (UniProt Q9UK32)", "sequence (Q9UK32 whole entry)": "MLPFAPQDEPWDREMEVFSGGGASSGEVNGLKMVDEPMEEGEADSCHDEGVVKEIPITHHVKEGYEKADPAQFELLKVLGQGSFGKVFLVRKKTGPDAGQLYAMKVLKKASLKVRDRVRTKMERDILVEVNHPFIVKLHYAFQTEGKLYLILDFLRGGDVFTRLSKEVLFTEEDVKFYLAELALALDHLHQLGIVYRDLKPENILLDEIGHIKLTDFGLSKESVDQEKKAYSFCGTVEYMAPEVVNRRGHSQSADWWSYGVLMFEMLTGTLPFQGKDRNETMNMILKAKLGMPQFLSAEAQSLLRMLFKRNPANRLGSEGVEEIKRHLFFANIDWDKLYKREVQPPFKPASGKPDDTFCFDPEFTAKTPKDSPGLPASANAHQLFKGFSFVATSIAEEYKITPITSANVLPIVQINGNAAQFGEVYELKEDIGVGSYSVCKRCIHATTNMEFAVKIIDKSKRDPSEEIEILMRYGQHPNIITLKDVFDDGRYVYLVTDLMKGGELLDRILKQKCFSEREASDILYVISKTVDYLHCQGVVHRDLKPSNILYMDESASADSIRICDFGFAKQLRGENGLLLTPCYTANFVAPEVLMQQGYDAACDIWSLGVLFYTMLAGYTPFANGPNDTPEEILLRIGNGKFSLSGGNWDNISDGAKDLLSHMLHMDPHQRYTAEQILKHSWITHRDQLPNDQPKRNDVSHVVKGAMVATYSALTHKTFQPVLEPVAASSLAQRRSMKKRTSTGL", "conditions": "at 1 µM", "units": {"residual activity": "%"}, "values": [{"smiles": "COc1cc2nccc(Oc3ccc(NC(=O)Nc4cc(C)on4)c(Cl)c3)c2cc1OC", "residual activity": 99}, {"smiles": "O=S(=O)(NCCNC/C=C/c1ccc(Br)cc1)c1cccc2cnccc12", "residual activity": 18}, {"smiles": "O=C1NC(=O)C(c2cn(CCCn3ccnc3)c3ccccc23)=C1Nc1ccccc1", "residual activity": 5}, {"smiles": "COc1cc2c(cc1OC)-c1n[nH]c(Nc3cccc(F)c3)c1C2", "residual activity": 105}, {"smiles": "O=C1Cc2c([nH]c3ccc([N+](=O)[O-])cc23)-c2ccccc2N1", "residual activity": 64}, {"smiles": "NC(=O)c1ccc(-c2nc(-c3ccc4c(c3)OCCO4)c(-c3ccccn3)[nH]2)cc1", "residual activity": 90}, {"smiles": "COc1ccc2c(c1)c(C1=C(c3c[nH]c4ccccc34)C(=O)NC1=O)cn2CCCN(C)C", "residual activity": 4}, {"smiles": "O=C1Nc2ccccc2/C1=C\\c1c(Cl)[nH]c2ccccc12", "residual activity": 51}, {"smiles": "CCOC(=O)c1c(C)[nH]c(/C=C2\\C(=O)Nc3ccccc32)c1C", "residual activity": 88}, {"smiles": "COc1ccc(COc2ccc(Cc3cnc(N)nc3N)cc2OC)cc1", "residual activity": 110}, {"smiles": "Cc1cc(C)c(/C=C2\\C(=O)Nc3ccccc32)[nH]1", "residual activity": 38}, {"smiles": "COc1ccc(-c2cnc3c(-c4ccsc4)cnn3c2)cc1", "residual activity": 100}, {"smiles": "O=C(Nc1nc2ccccc2n1CCN1CCOCC1)c1cccc([N+](=O)[O-])c1", "residual activity": 108}, {"smiles": "CCN(CC)CCNC(=O)c1c(C)[nH]c(/C=C2\\C(=O)Nc3ccc(Cl)cc32)c1C", "residual activity": 14}, {"smiles": "O=C1NC(=O)C(c2c[nH]c3ccccc23)=C1c1c[nH]c2ccccc12", "residual activity": 9}, {"smiles": "N#Cc1c(NC(=O)c2cccc3ccccc23)sc2c1CCCC2", "residual activity": 92}, {"smiles": "N#C/C(=C1/Nc2ccccc2S1)c1ccnc(NCCc2cccnc2)n1", "residual activity": 63}, {"smiles": "CN(C)S(=O)(=O)c1ccc2c(c1)/C(=C/c1cc3c([nH]1)CCCC3)C(=O)N2", "residual activity": 84}, {"smiles": "O=C1NC(=O)C(c2cn(CCCO)c3ncccc23)=C1c1cnccn1", "residual activity": 83}]}, {"target": "Ribosomal protein S6 kinase alpha-6 (Homo sapiens) (UniProt Q9UK32)", "conditions": "at 10 µM", "units": {"residual activity": "%"}, "values": [{"smiles": "Nc1nccc(-c2c(-c3ccc(F)cc3)ncn2C2CCNCC2)n1", "residual activity": 70}, {"smiles": "O=S(=O)(NCCNC/C=C/c1ccc(Br)cc1)c1cccc2cnccc12", "residual activity": 9}, {"smiles": "O=C1NC(=O)C(c2cn(CCCn3ccnc3)c3ccccc23)=C1Nc1ccccc1", "residual activity": 2}, {"smiles": "Fc1ccc(-c2nc3n(c2-c2ccncc2)CCS3)cc1", "residual activity": 92}, {"smiles": "O=C1Cc2c([nH]c3ccc([N+](=O)[O-])cc23)-c2ccccc2N1", "residual activity": 38}, {"smiles": "COc1ccc2c(c1)c(C1=C(c3c[nH]c4ccccc34)C(=O)NC1=O)cn2CCCN(C)C", "residual activity": 2}, {"smiles": "O=C1Nc2ccccc2/C1=C\\c1c(Cl)[nH]c2ccccc12", "residual activity": 33}, {"smiles": "CCOC(=O)c1c(C)[nH]c(/C=C2\\C(=O)Nc3ccccc32)c1C", "residual activity": 90}, {"smiles": "COc1ccc(COc2ccc(Cc3cnc(N)nc3N)cc2OC)cc1", "residual activity": 116}, {"smiles": "Cc1cc(C)c(/C=C2\\C(=O)Nc3ccccc32)[nH]1", "residual activity": 17}, {"smiles": "O=C(c1ccccc1)c1ccc(N2CCOCC2)cc1O", "residual activity": 130}, {"smiles": "COc1ccc(-c2cnc3c(-c4ccsc4)cnn3c2)cc1", "residual activity": 136}, {"smiles": "O=C(Nc1nc2ccccc2n1CCN1CCOCC1)c1cccc([N+](=O)[O-])c1", "residual activity": 80}, {"smiles": "CCN(CC)CCNC(=O)c1c(C)[nH]c(/C=C2\\C(=O)Nc3ccc(Cl)cc32)c1C", "residual activity": 9}, {"smiles": "O=c1cc(N2CCNCC2)oc2c(-c3ccccc3)cccc12", "residual activity": 89}, {"smiles": "O=C1NC(=O)C(c2c[nH]c3ccccc23)=C1c1c[nH]c2ccccc12", "residual activity": 1}, {"smiles": "N#Cc1c(NC(=O)c2cccc3ccccc23)sc2c1CCCC2", "residual activity": 90}, {"smiles": "N#C/C(=C1/Nc2ccccc2S1)c1ccnc(NCCc2cccnc2)n1", "residual activity": 63}, {"smiles": "CN(C)S(=O)(=O)c1ccc2c(c1)/C(=C/c1cc3c([nH]1)CCCC3)C(=O)N2", "residual activity": 89}, {"smiles": "O=C1NC(=O)C(c2cn(CCCO)c3ncccc23)=C1c1cnccn1", "residual activity": 65}]}]}
